# Measured values: the supplement of paper PMC8728848
# This excerpt belongs to a sample that is enriched for the strongest signals.
# B1: TAL6-4LysM (Trichoderma atroviride) (protein)
# chain: AADSIPSISPTGIITPTPTQSGMVSNCNKFYDVHSNDGCSAIASSQHVDLSSLYKWNPAIKTDCSGLQASVYVCIGILTTSMSTTSKLPTTTSKPSTTSKPPTGITTPTPTQSGMVKNCNKFYDVHSGDGCSAIASSQKVNLSSFYLWNPAVKTDCSGLQASVFVCIGTLTTSMSTTTSKLPTTTSKPSTTSKPPTGIITPTPTQNGMVKNCNKFYDVHSGDGCSAIASSQKVNLSSFYLWNPAVKTDCSGLQASVFVCVGTATTTTAAGITTPTPTQSGMVSGCNKFYDVHAGDGCSAIASSQKIALSSLYKWNPAVKTDCSGLQASVYICIGVGNAAAARVTGALEQKLISEEDLNSAVDHHHHHH
# What was measured:
# Assay in all cases: glycan array binding signal (z-score within array); higher = stronger binding
# Details in all cases: glycan notation: IUPAC condensed, linker removed
# Gal6S(b1-3)GlcNAc6S = target: Gal6S(b1-3)GlcNAc6S
# Procedure, shortened: (§1)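 Glycan array data were curated from 3228 arrays in the Consortium for Functional Glycomics database and kept only where the protein sequence was available. Glycan names were converted to IUPAC-condensed notation, and columns mapping to the same glycan were averaged. The binding signal is a within-array Z-score, averaged across arrays of the same protein sequence at different concentrations or buffers and across linkers. Negative Z-scores can be read as non-binding.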
# GalNAc4S6S(b1-4)GlcNAc = target: GalNAc4S6S(b1-4)GlcNAc
# Procedure, shortened: as §1
# Glc(a1-4)Glc = target: Glc(a1-4)Glc
# Procedure, shortened: as §1
# [1] = target: GlcA3S(b1-3)Gal(b1-4)GlcNAc(b1-3)Gal(b1-4)Glc
# Procedure, shortened: as §1
# [2] = target: GlcNAc(a1-4)Gal(b1-3)GlcNAc
# Procedure, shortened: as §1
# [3] = target: GlcNAc(b1-2)Man(a1-3)[GlcNAc(b1-2)Man(a1-6)]Man(b1-4)GlcNAc(b1-4)GlcNAc
# Procedure, shortened: as §1
# Man(a1-3)[Man(a1-6)]Man = target: Man(a1-3)[Man(a1-6)]Man
# Procedure, shortened: as §1
# Man(a1-6)Man = target: Man(a1-6)Man
# Procedure, shortened: as §1
# [4] = target: Neu5Ac(a2-3)Gal(b1-3)GalNAc6S
# Procedure, shortened: as §1
# [5] = target: Neu5Ac(a2-3)Gal(b1-4)GlcNAc(b1-2)[Neu5Ac(a2-3)Gal(b1-4)GlcNAc(b1-4)]Man(a1-3)[GlcNAc(b1-4)][Neu5Ac(a2-3)Gal(b1-4)GlcNAc(b1-2)[Neu5Ac(a2-3)Gal(b1-4)GlcNAc(b1-6)]Man(a1-6)]Man(b1-4)GlcNAc(b1-4)GlcNAc
# Procedure, shortened: as §1
# [6] = target: Neu5Ac(a2-3)Gal(b1-4)GlcNAc(b1-3)Gal(b1-4)GlcNAc(b1-2)Man(a1-3)[Neu5Ac(a2-3)Gal(b1-4)GlcNAc(b1-3)Gal(b1-4)GlcNAc(b1-2)Man(a1-6)]Man(b1-4)GlcNAc(b1-4)GlcNAc
# Procedure, shortened: as §1
# [7] = target: Neu5Ac(a2-3)Gal(b1-4)GlcNAc(b1-3)Gal(b1-4)GlcNAc(b1-3)GalNAc
# Procedure, shortened: as §1
# [8] = target: Neu5Ac(a2-3)Gal(b1-4)[Fuc(a1-3)]GlcNAc(b1-3)GalNAc
# Procedure, shortened: as §1
# [9] = target: Neu5Ac(a2-3)Gal6S(b1-4)[Fuc(a1-3)]GlcNAc
# Procedure, shortened: as §1
# [10] = target: Neu5Ac(a2-3)[GalNAc(b1-4)]Gal(b1-4)Glc
# Procedure, shortened: as §1
# [11] = target: Neu5Ac(a2-6)Gal(b1-3)GlcNAc(b1-3)[Gal(b1-4)GlcNAc(b1-6)]Gal(b1-4)Glc
# Procedure, shortened: as §1
# [12] = target: Neu5Ac(a2-6)Gal(b1-4)GlcNAc(b1-3)Gal(b1-4)GlcNAc(b1-3)GalNAc
# Procedure, shortened: as §1
# [13] = target: Neu5Ac(a2-6)Gal(b1-4)GlcNAc6S
# Procedure, shortened: as §1
# [14] = target: Neu5Ac(a2-8)Neu5Ac(a2-3)[Gal(b1-3)GalNAc(b1-4)]Gal(b1-4)Glc
# Procedure, shortened: as §1
# [15] = target: Neu5Gc(b2-6)Gal(b1-4)GlcNAc
# Procedure, shortened: as §1
binder,measurement,setting,value
B1,glycan array binding signal (z-score),Gal6S(b1-3)GlcNAc6S,0.018
same,glycan array binding signal (z-score),GalNAc4S6S(b1-4)GlcNAc,1.16
same,glycan array binding signal (z-score),Glc(a1-4)Glc,-0.584
same,glycan array binding signal (z-score),[1],1.02
same,glycan array binding signal (z-score),[2],-0.119
same,glycan array binding signal (z-score),[3],2.79
same,glycan array binding signal (z-score),Man(a1-3)[Man(a1-6)]Man,3.24
same,glycan array binding signal (z-score),Man(a1-6)Man,-1.37
same,glycan array binding signal (z-score),[4],0.743
same,glycan array binding signal (z-score),[5],-1.17
same,glycan array binding signal (z-score),[6],2.52
same,glycan array binding signal (z-score),[7],-0.304
same,glycan array binding signal (z-score),[8],-0.18
same,glycan array binding signal (z-score),[9],-1.06
same,glycan array binding signal (z-score),[10],-1.03
same,glycan array binding signal (z-score),[11],0.176
same,glycan array binding signal (z-score),[12],3.9
same,glycan array binding signal (z-score),[13],1.36
same,glycan array binding signal (z-score),[14],-0.586
same,glycan array binding signal (z-score),[15],-0.286
